Laboratory results taken from ChEMBL document CHEMBL1961873, “Compounds: GSK PKIS; Assays: Nanosyn kinase panel” (2012).

What was measured:
[1] = target: Ribosomal protein S6 kinase alpha-6 (Homo sapiens) (UniProt Q9UK32); conditions: at 1 µM;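 note: each value is a mean inhibition of RSK4 from a GSK PKIS panel screen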
[2] = target: T1, Serine/threonine-protein kinase Sgk1 (Homo sapiens) (UniProt O00141); conditions: at 0.1 µM
T1 sequence (whole entry): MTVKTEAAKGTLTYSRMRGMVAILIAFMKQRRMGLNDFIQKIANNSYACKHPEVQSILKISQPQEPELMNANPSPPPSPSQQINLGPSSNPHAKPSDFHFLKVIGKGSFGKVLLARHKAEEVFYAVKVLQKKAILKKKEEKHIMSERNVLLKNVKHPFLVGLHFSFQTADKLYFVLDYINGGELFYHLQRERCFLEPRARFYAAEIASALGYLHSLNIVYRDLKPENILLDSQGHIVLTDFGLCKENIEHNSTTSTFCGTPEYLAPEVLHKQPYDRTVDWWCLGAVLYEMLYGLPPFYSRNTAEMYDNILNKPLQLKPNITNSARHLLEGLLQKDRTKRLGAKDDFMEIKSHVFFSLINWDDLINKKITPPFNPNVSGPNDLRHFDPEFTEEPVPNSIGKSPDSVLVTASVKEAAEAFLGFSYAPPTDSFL

[3] = target: T1, Serine/threonine-protein kinase Sgk1 (Homo sapiens); conditions: at 1 µM
[4] = target: T2, Serine/threonine-protein kinase Sgk2 (Homo sapiens) (UniProt Q9HBY8); conditions: at 0.1 µM
T2 sequence (whole entry): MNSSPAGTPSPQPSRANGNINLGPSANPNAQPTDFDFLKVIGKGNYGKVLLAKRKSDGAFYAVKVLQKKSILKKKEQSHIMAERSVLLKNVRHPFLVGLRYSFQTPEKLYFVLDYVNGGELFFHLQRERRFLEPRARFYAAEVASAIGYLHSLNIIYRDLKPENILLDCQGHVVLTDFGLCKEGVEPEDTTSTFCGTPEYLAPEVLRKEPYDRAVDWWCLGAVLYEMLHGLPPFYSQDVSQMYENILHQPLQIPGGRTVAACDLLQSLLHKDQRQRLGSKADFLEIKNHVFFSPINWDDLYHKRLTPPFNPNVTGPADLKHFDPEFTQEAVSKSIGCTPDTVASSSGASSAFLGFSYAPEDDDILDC

[5] = target: T2, Serine/threonine-protein kinase Sgk2 (Homo sapiens); conditions: at 1 µM
[6] = target: T3, Serine/threonine-protein kinase Sgk3 (Homo sapiens) (UniProt Q96BR1); conditions: at 0.1 µM
T3 sequence (whole entry): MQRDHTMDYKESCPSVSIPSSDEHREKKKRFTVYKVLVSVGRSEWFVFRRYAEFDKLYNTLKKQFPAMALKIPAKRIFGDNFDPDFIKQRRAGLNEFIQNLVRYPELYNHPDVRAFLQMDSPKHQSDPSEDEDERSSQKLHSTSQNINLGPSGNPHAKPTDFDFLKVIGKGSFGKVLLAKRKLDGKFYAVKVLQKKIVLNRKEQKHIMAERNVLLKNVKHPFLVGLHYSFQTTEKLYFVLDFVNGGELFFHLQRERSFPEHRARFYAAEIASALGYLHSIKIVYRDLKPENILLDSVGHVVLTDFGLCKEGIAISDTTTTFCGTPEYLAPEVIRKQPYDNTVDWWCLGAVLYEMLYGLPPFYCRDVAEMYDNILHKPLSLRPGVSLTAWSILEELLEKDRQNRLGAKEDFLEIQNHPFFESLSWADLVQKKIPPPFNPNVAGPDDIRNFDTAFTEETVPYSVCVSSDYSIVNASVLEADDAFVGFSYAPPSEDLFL

[7] = target: T3, Serine/threonine-protein kinase Sgk3 (Homo sapiens); conditions: at 1 µM
[8] = target: 5'-AMP-activated protein kinase catalytic subunit alpha-1 (Homo sapiens) (UniProt Q13131); conditions: at 0.1 µM
5'-AMP-activated protein kinase catalytic subunit alpha-1 (Homo sapiens), sequence (Q13131 whole entry, looked up): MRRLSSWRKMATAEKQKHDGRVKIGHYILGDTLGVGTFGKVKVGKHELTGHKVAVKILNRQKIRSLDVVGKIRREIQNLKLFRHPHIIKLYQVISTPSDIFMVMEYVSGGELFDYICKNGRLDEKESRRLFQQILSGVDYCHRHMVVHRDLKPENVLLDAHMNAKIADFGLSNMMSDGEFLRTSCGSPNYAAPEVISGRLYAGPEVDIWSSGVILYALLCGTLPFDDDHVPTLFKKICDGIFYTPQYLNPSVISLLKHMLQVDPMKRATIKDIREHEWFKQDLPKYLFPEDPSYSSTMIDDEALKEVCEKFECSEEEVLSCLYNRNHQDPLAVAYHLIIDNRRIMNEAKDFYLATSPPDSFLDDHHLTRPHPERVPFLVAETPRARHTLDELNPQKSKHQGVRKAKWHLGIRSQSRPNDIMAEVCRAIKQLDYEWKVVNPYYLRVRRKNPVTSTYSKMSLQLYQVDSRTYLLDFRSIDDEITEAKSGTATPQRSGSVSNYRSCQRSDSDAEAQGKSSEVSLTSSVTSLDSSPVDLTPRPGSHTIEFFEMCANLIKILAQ

[9] = target: 5'-AMP-activated protein kinase catalytic subunit alpha-1 (Homo sapiens) (UniProt Q13131); conditions: at 1 µM
[10] = target: 5'-AMP-activated protein kinase catalytic subunit alpha-2 (Homo sapiens) (UniProt P54646); conditions: at 0.1 µM
5'-AMP-activated protein kinase catalytic subunit alpha-2 (Homo sapiens), sequence (P54646 whole entry, looked up): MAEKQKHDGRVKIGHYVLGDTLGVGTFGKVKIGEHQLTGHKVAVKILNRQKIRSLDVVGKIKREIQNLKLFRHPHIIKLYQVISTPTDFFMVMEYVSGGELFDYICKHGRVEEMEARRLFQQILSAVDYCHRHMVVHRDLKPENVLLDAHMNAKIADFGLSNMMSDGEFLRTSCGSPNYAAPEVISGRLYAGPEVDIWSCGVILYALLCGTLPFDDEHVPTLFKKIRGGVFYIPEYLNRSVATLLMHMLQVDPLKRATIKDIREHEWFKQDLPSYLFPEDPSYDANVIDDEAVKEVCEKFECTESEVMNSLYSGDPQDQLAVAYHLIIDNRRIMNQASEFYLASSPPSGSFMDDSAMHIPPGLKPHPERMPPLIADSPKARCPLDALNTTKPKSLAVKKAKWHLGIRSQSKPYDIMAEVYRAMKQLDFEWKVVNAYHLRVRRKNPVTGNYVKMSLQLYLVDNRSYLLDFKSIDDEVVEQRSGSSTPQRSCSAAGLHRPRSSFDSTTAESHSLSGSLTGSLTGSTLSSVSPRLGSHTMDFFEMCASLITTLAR

[11] = target: 5'-AMP-activated protein kinase catalytic subunit alpha-2 (Homo sapiens) (UniProt P54646); conditions: at 1 µM
[12] = target: T4, NUAK family SNF1-like kinase 1 (Homo sapiens) (UniProt O60285); conditions: at 0.1 µM
T4 sequence (whole entry): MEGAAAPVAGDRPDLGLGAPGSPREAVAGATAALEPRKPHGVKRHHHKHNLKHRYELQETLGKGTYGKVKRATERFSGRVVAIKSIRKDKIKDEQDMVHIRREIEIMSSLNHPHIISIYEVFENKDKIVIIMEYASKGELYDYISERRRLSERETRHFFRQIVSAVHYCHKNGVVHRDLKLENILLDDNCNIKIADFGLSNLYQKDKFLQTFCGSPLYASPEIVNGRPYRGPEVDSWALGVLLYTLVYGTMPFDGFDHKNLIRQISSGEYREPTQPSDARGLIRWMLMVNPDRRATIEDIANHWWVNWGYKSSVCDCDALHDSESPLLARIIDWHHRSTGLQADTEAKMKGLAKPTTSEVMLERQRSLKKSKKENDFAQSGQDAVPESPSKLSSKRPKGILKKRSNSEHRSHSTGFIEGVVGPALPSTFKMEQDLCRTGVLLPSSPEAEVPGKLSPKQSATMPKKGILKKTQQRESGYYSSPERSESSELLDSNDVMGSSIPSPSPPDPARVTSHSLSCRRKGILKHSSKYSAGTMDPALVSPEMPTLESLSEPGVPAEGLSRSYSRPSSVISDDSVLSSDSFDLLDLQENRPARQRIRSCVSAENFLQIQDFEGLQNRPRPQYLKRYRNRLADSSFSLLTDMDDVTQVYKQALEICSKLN

[13] = target: T4, NUAK family SNF1-like kinase 1 (Homo sapiens); conditions: at 1 µM
[14] = target: T5, Serine/threonine-protein kinase BRSK1 (Homo sapiens) (UniProt Q8TDC3); conditions: at 0.1 µM
T5 sequence (whole entry): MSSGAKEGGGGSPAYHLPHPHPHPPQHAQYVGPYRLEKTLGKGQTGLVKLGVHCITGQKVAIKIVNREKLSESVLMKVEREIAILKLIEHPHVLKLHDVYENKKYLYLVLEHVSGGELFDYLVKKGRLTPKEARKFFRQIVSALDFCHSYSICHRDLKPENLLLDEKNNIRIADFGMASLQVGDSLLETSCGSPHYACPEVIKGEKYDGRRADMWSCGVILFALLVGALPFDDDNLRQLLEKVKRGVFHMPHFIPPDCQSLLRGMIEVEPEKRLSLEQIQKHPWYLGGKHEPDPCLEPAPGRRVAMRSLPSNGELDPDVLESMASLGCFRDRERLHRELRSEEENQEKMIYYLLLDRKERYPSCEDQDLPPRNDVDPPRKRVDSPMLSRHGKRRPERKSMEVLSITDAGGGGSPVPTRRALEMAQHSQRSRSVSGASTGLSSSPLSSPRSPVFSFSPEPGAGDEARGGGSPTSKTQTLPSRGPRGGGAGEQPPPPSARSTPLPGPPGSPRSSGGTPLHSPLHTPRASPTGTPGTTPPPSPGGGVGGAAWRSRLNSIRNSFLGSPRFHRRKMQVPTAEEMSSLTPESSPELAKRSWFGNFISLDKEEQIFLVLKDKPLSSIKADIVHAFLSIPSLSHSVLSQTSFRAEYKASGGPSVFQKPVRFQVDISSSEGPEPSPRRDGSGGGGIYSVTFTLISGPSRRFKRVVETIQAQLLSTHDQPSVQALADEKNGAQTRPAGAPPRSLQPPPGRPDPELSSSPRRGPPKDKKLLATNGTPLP

[15] = target: T5, Serine/threonine-protein kinase BRSK1 (Homo sapiens); conditions: at 1 µM
[16] = target: T6, Serine/threonine-protein kinase BRSK2 (Homo sapiens) (UniProt Q8IWQ3); conditions: at 0.1 µM
T6 sequence (whole entry): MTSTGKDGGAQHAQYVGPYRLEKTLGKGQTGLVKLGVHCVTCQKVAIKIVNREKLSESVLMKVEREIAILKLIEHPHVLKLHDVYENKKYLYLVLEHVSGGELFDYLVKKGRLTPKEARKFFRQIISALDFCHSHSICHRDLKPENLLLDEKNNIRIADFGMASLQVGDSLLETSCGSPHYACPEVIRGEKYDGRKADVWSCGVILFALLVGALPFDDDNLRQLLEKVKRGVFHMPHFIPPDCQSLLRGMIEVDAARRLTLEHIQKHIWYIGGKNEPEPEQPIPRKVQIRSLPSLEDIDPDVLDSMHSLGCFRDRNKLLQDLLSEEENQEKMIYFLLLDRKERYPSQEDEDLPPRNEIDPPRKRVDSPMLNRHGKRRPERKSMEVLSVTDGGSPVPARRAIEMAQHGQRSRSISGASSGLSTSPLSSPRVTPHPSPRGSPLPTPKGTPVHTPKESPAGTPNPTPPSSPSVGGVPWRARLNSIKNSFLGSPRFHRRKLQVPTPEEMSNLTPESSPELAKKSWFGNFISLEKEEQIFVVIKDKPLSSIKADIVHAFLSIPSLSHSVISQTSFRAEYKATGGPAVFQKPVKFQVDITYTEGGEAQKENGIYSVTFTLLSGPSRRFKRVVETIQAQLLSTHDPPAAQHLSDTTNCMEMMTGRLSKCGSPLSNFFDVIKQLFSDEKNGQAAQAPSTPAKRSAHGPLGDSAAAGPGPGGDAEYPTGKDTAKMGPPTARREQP

[17] = target: T6, Serine/threonine-protein kinase BRSK2 (Homo sapiens); conditions: at 1 µM
[18] = target: Calcium/calmodulin-dependent protein kinase type 1D (Homo sapiens) (UniProt Q8IU85); conditions: at 0.1 µM
Calcium/calmodulin-dependent protein kinase type 1D (Homo sapiens), sequence (Q8IU85 whole entry, looked up): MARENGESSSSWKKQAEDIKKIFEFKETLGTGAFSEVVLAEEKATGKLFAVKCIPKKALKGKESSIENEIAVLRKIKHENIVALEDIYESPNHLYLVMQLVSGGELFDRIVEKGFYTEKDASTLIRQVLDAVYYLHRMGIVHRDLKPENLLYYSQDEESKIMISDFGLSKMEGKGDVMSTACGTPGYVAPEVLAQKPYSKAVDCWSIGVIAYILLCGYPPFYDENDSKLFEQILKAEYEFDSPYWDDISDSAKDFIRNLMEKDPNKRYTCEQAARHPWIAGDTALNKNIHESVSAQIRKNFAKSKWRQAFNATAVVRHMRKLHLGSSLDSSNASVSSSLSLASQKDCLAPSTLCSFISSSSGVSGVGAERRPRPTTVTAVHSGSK

[19] = target: Calcium/calmodulin-dependent protein kinase type 1D (Homo sapiens) (UniProt Q8IU85); conditions: at 1 µM
[20] = target: Calcium/calmodulin-dependent protein kinase type II subunit alpha (Homo sapiens) (UniProt Q9UQM7); conditions: at 0.1 µM;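 note: reported values are averages (mean inhibition of CAMK2A)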
Calcium/calmodulin-dependent protein kinase type II subunit alpha (Homo sapiens), sequence (Q9UQM7 whole entry): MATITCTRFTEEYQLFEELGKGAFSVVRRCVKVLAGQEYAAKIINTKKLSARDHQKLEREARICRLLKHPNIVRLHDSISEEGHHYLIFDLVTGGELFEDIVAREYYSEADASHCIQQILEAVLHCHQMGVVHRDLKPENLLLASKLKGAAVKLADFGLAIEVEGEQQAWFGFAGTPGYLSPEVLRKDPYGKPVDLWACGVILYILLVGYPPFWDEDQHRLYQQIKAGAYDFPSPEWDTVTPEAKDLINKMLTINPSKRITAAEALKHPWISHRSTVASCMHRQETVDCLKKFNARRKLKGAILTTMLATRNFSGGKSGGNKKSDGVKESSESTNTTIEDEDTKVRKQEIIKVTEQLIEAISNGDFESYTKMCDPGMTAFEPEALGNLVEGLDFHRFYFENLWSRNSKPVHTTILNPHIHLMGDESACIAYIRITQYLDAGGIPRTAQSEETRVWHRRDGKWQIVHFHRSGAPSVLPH

Ribosomal protein S6 kinase alpha-6 (Homo sapiens), sequence (Q9UK32 whole entry): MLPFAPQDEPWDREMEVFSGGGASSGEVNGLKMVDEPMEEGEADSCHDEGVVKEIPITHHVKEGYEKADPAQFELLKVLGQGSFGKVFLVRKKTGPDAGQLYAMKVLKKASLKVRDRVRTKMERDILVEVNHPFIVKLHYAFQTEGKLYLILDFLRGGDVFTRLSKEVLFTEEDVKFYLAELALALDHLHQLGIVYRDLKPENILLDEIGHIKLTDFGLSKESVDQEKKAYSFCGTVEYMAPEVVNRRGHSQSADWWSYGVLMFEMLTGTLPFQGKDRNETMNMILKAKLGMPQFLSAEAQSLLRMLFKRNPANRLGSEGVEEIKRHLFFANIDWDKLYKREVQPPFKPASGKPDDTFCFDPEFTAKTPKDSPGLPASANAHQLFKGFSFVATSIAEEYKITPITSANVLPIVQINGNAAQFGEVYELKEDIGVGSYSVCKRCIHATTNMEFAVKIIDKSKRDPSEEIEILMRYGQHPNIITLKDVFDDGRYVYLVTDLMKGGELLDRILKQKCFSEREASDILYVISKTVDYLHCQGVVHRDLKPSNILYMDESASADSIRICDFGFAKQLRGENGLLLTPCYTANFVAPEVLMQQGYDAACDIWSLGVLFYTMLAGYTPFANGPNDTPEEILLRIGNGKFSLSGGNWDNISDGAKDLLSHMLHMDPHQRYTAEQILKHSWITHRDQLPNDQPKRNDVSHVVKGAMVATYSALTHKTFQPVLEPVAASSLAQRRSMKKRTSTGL

O=C1NC(=O)C(c2ccc(Cl)cc2)=C1Nc1ccc(Cl)c(C(=O)O)c1
inhibition [1]: -1.03% | inhibition [2]: 1.08% | inhibition [3]: -1.96% | inhibition [4]: -3.55% | inhibition [5]: -0.77% | inhibition [6]: -1.08% | inhibition [7]: -4.32% | inhibition [8]: -0.6% | inhibition [9]: -0.54% | inhibition [10]: 0.26% | inhibition [11]: -0.57% | inhibition [12]: 1.82% | inhibition [13]: 3.54% | inhibition [14]: -0.49% | inhibition [15]: 0.55% | inhibition [16]: 0.35% | inhibition [17]: -1.78% | inhibition [18]: -0.66% | inhibition [19]: 4.19% | inhibition [20]: -2.83%

COc1cc2ncn(-c3cc(OCc4ccccc4C(F)(F)F)c(C(N)=O)s3)c2cc1OC
inhibition [1]: 23.6% | inhibition [2]: 3.02% | inhibition [3]: 1.49% | inhibition [4]: 6.11% | inhibition [5]: 0.81% | inhibition [6]: 3.87% | inhibition [7]: 1.64% | inhibition [8]: 5.52% | inhibition [9]: 19.1% | inhibition [10]: 2.61% | inhibition [11]: 6.24% | inhibition [12]: 21.7% | inhibition [13]: 65.5% | inhibition [14]: 6.7% | inhibition [15]: 41.1% | inhibition [16]: 14.8% | inhibition [17]: 52.4% | inhibition [18]: -0.86% | inhibition [19]: -1.9% | inhibition [20]: 2.39%

COc1ccc(COc2ccc(Cc3cnc(N)nc3N)cc2OC)cc1
inhibition [1]: -0.61% | inhibition [2]: 5.08% | inhibition [3]: 1.31% | inhibition [4]: 4.24% | inhibition [5]: 3% | inhibition [6]: 2.57% | inhibition [7]: 1.28% | inhibition [8]: -0.17% | inhibition [9]: -0.28% | inhibition [10]: 2.65% | inhibition [11]: 2.37% | inhibition [12]: 3.64% | inhibition [13]: 3.71% | inhibition [14]: 4.29% | inhibition [15]: 3.19% | inhibition [16]: 2.82% | inhibition [17]: 2.49% | inhibition [18]: 3.83% | inhibition [19]: 5.51% | inhibition [20]: 3.64%

CCCN1CCC=C(c2ccc(Nc3nc(Nc4ccccc4C(N)=O)c4cc[nH]c4n3)c(C)c2)C1
inhibition [1]: 38.9% | inhibition [2]: 1.16% | inhibition [3]: 5.7% | inhibition [4]: 1.55% | inhibition [5]: 1.12% | inhibition [6]: 2.67% | inhibition [7]: 2.94% | inhibition [8]: 4.78% | inhibition [9]: 29.5% | inhibition [10]: 8.68% | inhibition [11]: 14.5% | inhibition [12]: 48.4% | inhibition [13]: 69.8% | inhibition [14]: 3.51% | inhibition [15]: 4.05% | inhibition [16]: 2.36% | inhibition [17]: 6.53% | inhibition [18]: 1.21% | inhibition [19]: 12.8% | inhibition [20]: 3.75%

COc1cc2ncn(-c3cc(O[C@H](C)c4ccccc4Cl)c(C(N)=O)s3)c2cc1OC
inhibition [1]: 25.5% | inhibition [2]: 5.03% | inhibition [3]: 7.28% | inhibition [4]: 2.67% | inhibition [5]: 5.65% | inhibition [6]: 5.72% | inhibition [7]: 6.55% | inhibition [8]: 6.49% | inhibition [9]: 23.7% | inhibition [10]: 2.58% | inhibition [11]: 8.68% | inhibition [12]: 24% | inhibition [13]: 71.8% | inhibition [14]: 30.1% | inhibition [15]: 64.9% | inhibition [16]: 42% | inhibition [17]: 69.2% | inhibition [18]: 1.01% | inhibition [19]: 2.31% | inhibition [20]: 3.24%

CN1CCC(C(=O)Nc2n[nH]c3nnc(-c4ccccc4)cc23)CC1
inhibition [1]: 1.86% | inhibition [2]: 3.01% | inhibition [3]: 6.62% | inhibition [4]: 4.36% | inhibition [5]: 3.52% | inhibition [6]: 2.89% | inhibition [7]: 5.04% | inhibition [8]: 5.95% | inhibition [9]: 5.95% | inhibition [10]: 4.12% | inhibition [11]: 5.01% | inhibition [12]: 1.18% | inhibition [13]: 3.89% | inhibition [14]: 1.14% | inhibition [15]: 4.22% | inhibition [16]: 2.62% | inhibition [17]: 6.52% | inhibition [18]: 0.42% | inhibition [19]: 1.89% | inhibition [20]: 3.75%
